Assay results taken from PubChem BioAssay (NCATS).
Results filed as inconclusive are left out. The call rests on the fitted dose curve; in most records, active means well fitted activation curve with a large enough effect in the main read-out, with a control signal flat (not every such curve was filed as active); inconclusive means small, poorly fitted or top-dose-only effect, or effect the other way, or a change in a side signal; inactive means flat fitted curve, though single readings scatter.

Target: 3',5'-cyclic-AMP phosphodiesterase 4B (Homo sapiens) (UniProt Q07343)
Test: qHTS Assay for Inhibitors of PDE-IV (AID 607); further: % of control where 0% means no effect
Conditions: HEK293 ACTOne CNG channel cells, membrane potential fluorescence; series mostly up to 22.9 µM; activation (PDE inhibition): at the top concentration
Source text: NIH Chemical Genomics Center [NCGC]
NIH Molecular Libraries Screening Centers Network [MLSCN]
The cyclic nucleotide phosphodiesterases (PDEs) are proteins that catalyze hydrolysis of 3', 5'-cyclic nucleotides, such as cyclic adenosine monophosphate (cAMP) and cyclic guanosine monophosphate (cGMP), to their corresponding 5'-nucleotide monophosphates. These enzymes play an important role in controlling cellular concentrations of cyclic nucleotides and have a central role in a variety of intracellular signaling events. cAMP PDEs are emerging as a promising class of drug targets in asthma and cardiovascular disease therapeutic areas.
There are no commercially available cell-based screening assays for PDE inhibitors: currently biochemical assays are done using pure substrates (cAMP or cGMP) and purified recombinant PDE enzymes. As with other biochemical screens on intracellular targets, false positives and false negatives may result from issues involving cell membrane permeability, cellular metabolism, and the like.
Here we report the development of a cell-based screening assay for cAMP phosphodiesterase (PDE) inhibitors. The assay is based on the BD ACTOne# technology (BD Biosciences) which utilizes a modified cyclic nucleotide-gated channel (CNG) to monitor intracellular cAMP changes in live cells. The CNG channel is localized on the plasma membrane, and opens when the intracellular cAMP level increases, resulting in ion flux and cell membrane depolarization. The influx of cations through the CNG channel can be quantified using membrane potential (MP) dyes. We modified the BD ACTOne technology to allow the detection of PDE inhibitors, and performed an inhibitor screen for PDE-IV, which is expressed endogenously in HEK293 cells. We optimized this assay in homogeneous 1536-well plate assay format for high throughput screening.
NCGC Assay Protocol Summary:
The medium contained 10% FBS (Invitrogen), 2 mM L-glutamine, and 250 ug/ml G418 (Cellgro) and 1 ug/ml puromycin (Clontech). ACTOneTM parental cells (BD Biosciences) were maintained in the same medium without puromycin.
The activity of the CNG channel was measured by BD ACTOneTM membrane potential dye kit (BD Biosciences). Forskolin, a positive control for cAMP activation and RO 20-1724, a PDE inhibitor, were both purchased from Sigma and solublized in DMSO.
Sequence,Parameter,Value,Description
1,Reagent,3 uL,1000 cells/well 1536 TC treated Black plate
3,Compound,0.5 uL,Kalypsys dispense RO 20-1724 100 uM final [A]
4,Reagent,3 uL,BD membrane potential dye
6,Compound,23 nL,Final concentration was 0.7nM to 22.9uM
8,Detector,EX 535 / EM 590 [B],Envision
Footnotes: [A] The stock 2 mM RO 20-1724 PDE inhibitor was made in 10 % DMSO. Parental cell line received 10 uM forskolin + 100 uM RO. [B] Envsion settings: Bottom Excitation 535/20 nm top emission 590/20, gain of 150 and 5 flashes per well.
Keywords: PDE, PDE-IV, cytotoxicity, flourescence, MLSMR, MLSCN, NIH Roadmap, qHTS, NCGC

3',5'-cyclic-AMP phosphodiesterase 4B (Homo sapiens), sequence (Q07343 whole entry, looked up): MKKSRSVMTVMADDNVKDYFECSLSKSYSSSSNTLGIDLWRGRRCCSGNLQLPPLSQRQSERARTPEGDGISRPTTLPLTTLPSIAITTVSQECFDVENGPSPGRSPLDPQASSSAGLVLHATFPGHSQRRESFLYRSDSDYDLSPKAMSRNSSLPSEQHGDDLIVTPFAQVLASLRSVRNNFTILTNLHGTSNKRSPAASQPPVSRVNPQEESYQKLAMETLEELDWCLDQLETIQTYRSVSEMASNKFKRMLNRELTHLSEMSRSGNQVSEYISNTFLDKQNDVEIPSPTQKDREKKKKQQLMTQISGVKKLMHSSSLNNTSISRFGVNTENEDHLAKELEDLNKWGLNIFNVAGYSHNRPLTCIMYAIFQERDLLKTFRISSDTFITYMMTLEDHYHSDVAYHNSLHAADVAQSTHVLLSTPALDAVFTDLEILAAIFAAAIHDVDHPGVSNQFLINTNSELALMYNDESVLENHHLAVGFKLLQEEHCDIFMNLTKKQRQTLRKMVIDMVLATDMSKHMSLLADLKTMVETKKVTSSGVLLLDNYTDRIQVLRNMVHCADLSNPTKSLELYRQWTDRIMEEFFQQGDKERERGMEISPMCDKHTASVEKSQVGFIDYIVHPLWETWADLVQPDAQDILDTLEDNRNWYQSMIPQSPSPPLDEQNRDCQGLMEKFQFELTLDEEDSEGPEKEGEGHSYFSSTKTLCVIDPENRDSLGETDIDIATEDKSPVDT

Activation (PDE inhibition), inactive:
COC(=O)[C@@]1(Cc2ccc(OC)cc2)[C@H]2c3cc(C(=O)N(C)C)n(Cc4cc(F)c(F)c(F)c4)c3C[C@H]2CN1C(=O)c1ccccc1 7.68%, C[C@@H](C(=O)Nc1ccc2ccccc2c1)[C@@H]1C[C@@]1(C)[C@@H](NS(=O)(=O)c1ccccc1)c1ccccc1 10.6%, COC(=O)[C@@]1(Cc2ccc(OC)cc2)[C@H]2c3cc(C(=O)N4CCCC4)n(Cc4ccc(OC(F)(F)F)cc4)c3C[C@H]2CN1C(=O)c1ccccc1 -7.64%, COC(=O)[C@@]1(Cc2ccc(OC)cc2)[C@H]2c3cc(C(=O)N4CCCC4)n(CCN4CCOCC4)c3C[C@H]2CN1C(=O)c1ccccc1 17.7%, C[C@H]1C2=C3C(CC[C@H]4C(OCc5ccc(F)cc5C(F)(F)F)OC[C@](C)([C@@H]34)N(C(=O)OC(C)(C)C)C2)C2COC(=O)OCC21 (stereo not given in full) -1.18%, COC(=O)[C@@]1(Cc2ccc(OC)cc2)[C@H]2c3cc(C(=O)N4CCCC4)n(C[C@H](O)CO)c3C[C@H]2CN1C(=O)c1ccccc1 4.9%, C[C@@H](C(=O)Nc1ccc2ccccc2c1)[C@@H]1C[C@@]1(C)[C@@H](NC(=O)c1cccnc1)c1ccccc1 11.9%, Cc1ccc(CNC(=O)[C@H](C)[C@@H]2C[C@@]2(C)[C@@H](NC(=O)OCc2ccccc2)c2ccccc2)c(F)c1F 11.9%, COC(=O)[C@@]1(Cc2ccc(F)cc2)[C@H]2c3cc(C(=O)N(C)C)n(Cc4nc5ccccc5[nH]4)c3C[C@H]2CN1C(=O)c1ccccc1 8.34%, O=C(NCC1CC1)[C@@H]1C[C@H]1[C@@H](NP(=O)(c1ccccc1)c1ccccc1)c1ccccc1 17.4%, COC(=O)[C@@]1(Cc2ccc(OC)cc2)[C@H]2c3cc(C(=O)N(C)C)n(Cc4ccc(Cl)c(C(F)(F)F)c4)c3C[C@H]2CN1C(=O)c1ccccc1 -19.7%, CC(C)=C1C(=O)C(c2ccccc2)=C2CN3C(=O)N(CCc4ccccc4)C(=O)[C@]3(Cc3ccc(C(F)(F)F)cc3)[C@H]21 0.276%, C[C@@H](C(=O)N[C@@H](CO)Cc1ccccc1)[C@H]1C[C@]1(C)[C@H](NC(=O)OCc1ccccc1)c1ccccc1 7.61%, Cc1ccc(CNC(=O)[C@H]2C[C@@H]2[C@H](NP(=O)(c2ccccc2)c2ccccc2)c2ccccc2)o1 11.9%, Cc1cc(C(=O)N[C@H](c2ccccc2)[C@@]2(C)C[C@@H]2[C@@H](C)C(=O)Nc2ccc3ccccc3c2)no1 7.75%, COC(=O)[C@@]1(Cc2ccc(OC)cc2)[C@H]2c3cc(C(=O)N4CCCC4)n(CCF)c3C[C@H]2CN1C(=O)c1ccccc1 7.92%, COC(=O)[C@@]1(Cc2ccc(OC)cc2)[C@H]2c3cc(C(=O)N4CCCC4)n(CCc4c[nH]c5ccccc45)c3C[C@H]2CN1C(=O)c1ccccc1 5.9%, COC(=O)[C@@]1(Cc2ccc(F)cc2)[C@H]2c3cc(C(=O)N4CCCC4)n(CC4CC4)c3C[C@H]2CN1C(=O)c1ccccc1 -1.54%, COC(=O)[C@@]1(Cc2ccc(OC)cc2)[C@H]2c3cc(C(=O)N4CCCC4)n(Cc4cc(F)c(F)c(F)c4)c3C[C@H]2CN1C(=O)c1ccccc1 1.88%, COC(=O)[C@@]1(Cc2ccccc2)[C@H]2c3cc(C(=O)N(C)C)n(CCSCCO)c3C[C@H]2CN1C(=O)c1ccccc1 -4.86%, O=C(NCc1ccccn1)[C@@H]1C[C@H]1[C@@H](NP(=O)(c1ccccc1)c1ccccc1)c1ccccc1 -2.23%, COC(=O)[C@@]1(Cc2ccc(OC)cc2)[C@H]2c3cc(C(=O)N(C)C)n(CCO)c3C[C@H]2CN1C(=O)c1ccccc1 -3.51%, COC(=O)[C@@]1(Cc2ccc(OC)cc2)[C@H]2c3cc(C(=O)N(C)C)n(Cc4cc(C)n(C)n4)c3C[C@H]2CN1C(=O)c1ccccc1 -8.98%, COC(=O)[C@@]1(Cc2ccc(F)cc2)[C@H]2c3cc(C(=O)N(C)C)n(Cc4cc(C)n(C)n4)c3C[C@H]2CN1C(=O)c1ccccc1 -5.33%, COC(=O)[C@@]1(Cc2ccc(OC)cc2)[C@H]2c3cc(C(=O)N4CCCC4)n(Cc4ccc(C)c(F)c4F)c3C[C@H]2CN1C(=O)c1ccccc1 18.6%, Cc1cc(CNC(=O)[C@H](C)[C@@H]2C[C@@]2(C)[C@@H](NC(=O)OCc2ccccc2)c2ccccc2)nn1C 17.8%, COC(=O)[C@@]1(Cc2ccc(F)cc2)[C@H]2c3cc(C(=O)N4CCCC4)n(Cc4ccc(S(C)(=O)=O)cc4)c3C[C@H]2CN1C(=O)c1ccccc1 -2.84%, CCC/C=C(\CCC)C(NC(=O)OCC(C)C)c1ccccc1 (stereo not given) -0.764%, O=C(NCc1ccccn1)[C@H]1C[C@@H]1[C@H](NP(=O)(c1ccccc1)c1ccccc1)c1ccccc1 16.3%, O=C(N[C@@H](c1ccccc1)[C@@H]1C[C@H]1C(=O)NCc1ccccc1)OCc1ccccc1 26.5%, COC(=O)[C@@]1(Cc2ccc(OC)cc2)[C@H]2c3cc(C(=O)N4CCCC4)n(Cc4ccsc4Br)c3C[C@H]2CN1C(=O)c1ccccc1 13.4%, C[C@@H](C(=O)NCc1ccc(C(F)(F)F)nc1)[C@H]1C[C@]1(C)[C@H](NC(=O)OCc1ccccc1)c1ccccc1 4.83%, COCCn1c(C(=O)N2CCCC2)cc2c1C[C@H]1CN(C(=O)c3ccccc3)[C@@](Cc3ccccc3)(C(=O)OC)[C@@H]21 -7.09%, COC(=O)[C@@H]1C[C@H]1[C@@H](NC(C)=O)c1ccccc1 1.45%, COC(=O)[C@@]1(Cc2ccccc2)[C@H]2c3cc(C(=O)N(C)C)n(Cc4cc(C)n(C)n4)c3C[C@H]2CN1C(=O)c1ccccc1 10.7%, COC(=O)[C@@]1(Cc2ccccc2)[C@H]2c3cc(C(=O)N(C)C)n(CCF)c3C[C@H]2CN1C(=O)c1ccccc1 9.14%, COC(=O)[C@H]1C[C@@H]1[C@H](NC(C)=O)c1ccccc1 -3.6%, Cc1ccc(CNC(=O)[C@@H]2C[C@H]2[C@@H](NP(=O)(c2ccccc2)c2ccccc2)c2ccccc2)o1 17.7%, COc1ccc(CNC(=O)[C@H](C)[C@H]2C[C@]2(C)[C@H](NC(=O)OCc2ccccc2)c2ccccc2)cc1OC 22.9%, COC(=O)[C@@]1(Cc2ccc(F)cc2)[C@H]2c3cc(C(=O)N4CCCC4)n(C[C@H](O)CO)c3C[C@H]2CN1C(=O)c1ccccc1 -0.695%
